Results as given in PubChem BioAssay AID1259312 (Keith Lab, Institute of Cancer Science, University of …, 2017).
Hit rate of the full screen: of about 4,500 compounds, about 200 (4.4%) were called active. This is one part of a sample in which actives are shown more often than they occur. Values without a mark were called inactive.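 The calls were made as follows: active = cell survival measured by absorbance rises more than 2.5-fold over infected cells without compound; inactive = the rest.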

assay: survival after telomere uncapping, modulators, primary screen, cell-based (AID 1259312); details: HCT116 + Ad-hTR-mut, MTT, 5 d; at 10 µM, hits give high values;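 also: virus expresses mutant telomerase RNA that uncaps telomeres and kills cells; compound added 2 days after infection so exposure lasts 3 days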

Row | SMILES | fold change
1 | O=C1C(=Cc2c[nH]c3ccccc23)C(=O)c2ccccc21 | -1.41
2 | CSc1ccc(C2C(C#N)=C(N)Oc3n[nH]c(C(C)(C)C)c32)cc1 (centres undefined) | -1.76
3 | Clc1cccc(Cl)c1-c1noc(CSc2nc3ccccc3s2)n1 | -1.38
4 | Cn1nnnc1SCC(=O)Nc1ccc(F)c(Cl)c1 | -2.05
5 | NC1CCCc2c1[nH]c1ccc(Br)cc21 (centres undefined) | -11
6 | O=S(=O)(c1cc(Cl)ccc1Cl)N1CCc2ccccc2C1 | 1.42
7 | Cc1cc(NS(=O)(=O)c2ccc(N)cc2)no1 | -1.35
8 | Clc1cccc(N2CCN(Cn3nnc4ccccc43)CC2)c1 | 3.04 (active)
9 | COc1cc(NC(=O)CCC(=O)O)nc(OC)n1 | -1.34
10 | CNCC1COCCO1 (centres undefined) | -2.02
11 | O=c1ccn([C@H]2CCC(CO)O2)c(=O)[nH]1 (some centres undefined) | -1.46
12 | [O-][n+]1onc(N=Nc2no[n+]([O-])c2-c2ccccc2)c1-c1ccccc1 | 2.99 (active)
13 | O=C(NC1CCCC1)c1ccc(COc2cc(Cl)ccc2Cl)o1 | -1.53
14 | O=[N+]([O-])c1ccc(Cl)c(S(=O)(=O)N2CCOCC2)c1 | 3.45 (active)
15 | Fc1ccc(-c2nc3sc(-c4ccc(F)cc4)nc3s2)cc1 | -2.41
16 | CC(C(=O)Nn1cnnc1)N1C(=O)c2ccccc2C1=O (centres undefined) | -8.91
17 | COc1ccccc1OCCSc1nc2ccccc2o1 | -1.24
18 | O=C(CCCOc1ccc(Cl)cc1Cl)Nn1cnnc1 | 2.83 (active)
19 | NNC(=O)c1cccc(C(=O)NN)n1 | 2.7 (active)
20 | Cc1ccc(-c2c(C#N)c(N)nc3c2CCCCC3)s1 | -2.73
21 | NS(=O)(=O)c1cc(C(=O)O)c(Cl)cc1Cl | -1.78
22 | NCCCCn1ccnc1 | 2.97 (active)
23 | NC(=O)c1c(NC(=O)CN2CCOCC2)sc2c1CCCC2 | -1.32

Row | SMILES | fold change
24 | CCCCc1sc(-c2c(C#N)c(N)nc3c2CCCC3)cc1[N+](=O)[O-] | -2.22
25 | O=C1c2ccc(Br)cc2C(=O)N1CNc1ccc(Br)cc1 | 2.94 (active)
26 | N#C/C(=C/c1ccncc1)C(N)=S | -1.8
27 | Clc1[nH]nc2ccccc12 | 1.09
28 | O=C(CCCc1c[nH]c2ccccc12)NCCSc1ccccc1 | -1.53
29 | Cc1ccc(-c2nnnn2C(C#N)=P(c2ccccc2)(c2ccccc2)c2ccccc2)cc1 | 2.78 (active)
30 | COc1cccc2c(C)nc(N=C(N)N)nc12 | 1.65
31 | CCOc1ccc2c(c1)-c1c(ssc1=Nc1ccc(Cl)cc1C)C(C)(C)N2 | -1.6
32 | N=C(N)SCc1csc(N)n1 | 1.98
33 | COc1ccc(C2C3CCC=C3C(C#N)=C(N)C2(C#N)C#N)c(OC)c1 (centres undefined) | 1.26
34 | Oc1c(Br)cc(Br)cc1C=Nc1cc(Cl)ccc1Cl | inactive
35 | C(=Nc1ccc2[nH]ncc2c1)c1ccc2c(c1)OCO2 | -2.04
36 | O=c1cc(-c2cccc(O)c2)oc2cc(O)ccc12 | -1.53
37 | c1ccc(-c2ccc(CSc3nc4ccccc4o3)cc2)cc1 | -1.02
38 | O=S(=O)(c1ccc2c(c1)OCCO2)N1CCCCC1 | -1.44
39 | CCc1sc(C(C2C(=O)CC(C)(C)CC2=O)C2C(=O)CC(C)(C)CC2=O)cc1[N+](=O)[O-] | 3.11 (active)
40 | CC(=O)/C(=C1/OC(=O)c2ccccc21)c1ccc(C(C)=O)cc1 | 5.97 (active)
41 | O=C(c1ccc(COc2ccc(I)cc2)o1)N1CCCC1 | -1.09
42 | O=S(=O)(Nc1cccc(F)c1)c1ccc(F)cc1 | -1.33
43 | C=CCn1c(COc2ccccc2)n[nH]c1=S | 1.52
44 | O=C1NC(=S)N/C1=C\c1ccc(Cl)cc1Cl | 5.07 (active)
45 | C=CCN1C(=O)/C(=C2\SC(=S)N(CCC)C2=O)c2ccccc21 | -1.1
46 | S=C(c1ccco1)N1CCOCC1 | 1.24

Row | SMILES | fold change
47 | O=C(Cn1c(C(F)(F)F)nc2ccccc21)NC1CCCCC1 | -1.95
48 | N#CC1=C(N)N(Cc2ccccc2)C2=C(COC/C2=C/c2cccnc2)C1c1cccnc1 (centres undefined) | 2.64 (active)
49 | CN1C(=O)C2(C(C#N)=C(N)Oc3c2c(=O)n(C)c(=O)n3C)c2ccccc21 (centres undefined) | -1.14
50 | c1ccc(-c2nc(-c3cccnc3)[nH]c2-c2ccccc2)cc1 | 1.14
51 | CCOc1ccc2c(c1)-c1c(ssc1=S)C(C)(C)N2 | 5.41 (active)
52 | Cc1ccc(C2C(C#N)=C(N)OC3=C2C(=O)CC(C)(C)C3)s1 (centres undefined) | -4.43
53 | O=C(COc1ccc(Br)cc1)NCC1CCCO1 (centres undefined) | -1.54
54 | O=c1c2ccc(Cl)c3c(Cl)ccc(c32)c2nc3ccccc3n12 | -2.06
55 | CN1CCN(Cc2cc(Cl)c3cccnc3c2O)CC1 | 3.37 (active)
56 | CC1CC2=C(C(=O)O1)C(c1cccs1)C(C#N)=C(N)O2 (centres undefined) | 2.62 (active)
57 | COc1cc(NS(=O)(=O)c2ccc(N)cc2)nc(OC)n1 | 3.06 (active)
58 | S=c1[nH]nc(COc2cccc3ccccc23)n1-c1ccccc1 | 3 (active)
59 | Cc1cc(C)c(CCl)c(C)c1/C=N/O | 1.02
60 | N#CC1Cc2cc([N+](=O)[O-])ccc2-c2cc(Cl)cc(Cl)c21 (centres undefined) | -3.59
61 | COC1OC2COC(c3ccccc3)OC2C(O)C1OS(=O)(=O)c1ccc(C)cc1 (centres undefined) | 2.36
62 | COc1ccc2c(c1)-c1c(ssc1=S)C(C)(C)N2 | 3.31 (active)
63 | Cc1[nH]c2ccccc2c1C(=O)C(=O)NC(C)(C)C | -1.22
64 | CC(=O)N1CCCc2cc(S(=O)(=O)NC(C)(C)C)ccc21 | -1.21
65 | O=C1c2ccc([N+](=O)[O-])cc2C(=O)N1CNc1ccc2c(c1)oc1ccccc12 | 2.96 (active)
66 | CC(Nc1cc(Cl)ccc1[N+](=O)[O-])C12CC3CC(CC(C3)C1)C2 (centres undefined) | -1.01
67 | Cc1nccn1CCC(=O)O | 5.01 (active)
68 | O=C(O)CSc1nc(SCc2ccccc2)nc2ccccc12 | 1.5
69 | O=C(O)c1[nH]ncc1[N+](=O)[O-] | 1.94

Row | SMILES | fold change
70 | O=S(=O)(Nc1ccc(F)c(Cl)c1)c1ccc(Cl)cc1 | 2.99 (active)
71 | Cc1cccc(-c2cc(=O)c3cc(Br)ccc3o2)c1 | 1.11
72 | O=C(Nc1nonc1NC(=O)c1ccc2c(c1)OCO2)c1ccc2c(c1)OCO2 | -1.22
73 | CC1Oc2ccc(S(=O)(=O)NCCCn3ccnc3)cc2NC1=O (centres undefined) | 1.47
74 | O=C(c1cccs1)[C@H]1CCCC[C@H]1C(=O)O | 1.2
75 | O=S(=O)(Nc1ccc(Cl)cc1)c1ccc(NS(=O)(=O)c2ccc3c(c2)OCCO3)cc1 | -1.18
76 | O=[N+]([O-])c1ccc(N2CCN(S(=O)(=O)c3ccc4ccccc4c3)CC2)c2ncccc12 | -1.06
77 | COc1cc(C(c2ccccc2)(c2ccccc2)c2ccccc2)cc2c1NC(C)(C)C=C2C | 2.23
78 | COc1cc(OC)cc(-c2nc(N)n[nH]2)c1 | 1.56
79 | NC(CCCC(N)C(=O)O)C(=O)O (centres undefined) | -1.27
80 | COc1nc(-c2ccccc2)cc(-c2ccccc2)c1C#N | 1.46
81 | c1ccc2c(c1)c1ccccc1c1nc3c4ccccc4c4ccccc4c3nc21 | 4.67 (active)
82 | O=S(=O)(NC1CCCCCC1)c1ccc(F)cc1 | -1.23
83 | O=[N+]([O-])c1cc(Br)cc(C=Nc2cc(Cl)cc(Cl)c2)c1O | inactive
84 | N#Cc1c(C(F)(F)F)cc(-c2ccccc2)[nH]c1=S | -1.58
85 | O=c1[nH]c(=O)c2cc3c(=O)[nH]c(=O)c3cc12 | 2.77 (active)
86 | COCCNC(=O)C(=O)NCCC1=CCCCC1 | 1.05
87 | CSc1nc(SCC(=O)c2ccc3c(c2)OCO3)nc(N)c1C#N | 1.54
88 | O=[N+]([O-])c1ccc(Cl)cc1N1CCOCC1 | 1.51
89 | O=c1[nH]c2ccccc2[nH]c1=O | 5 (active)
90 | CC(N)c1nc(-c2cccnc2)no1 (centres undefined) | -2.47
91 | CCCN(CCC)C(=O)C(=O)N(CCC)CCC | -1.09
92 | O=C(O)Cn1cc([N+](=O)[O-])cn1 | 2.02

Row | SMILES | fold change
93 | CN(C)CCCN1C(=O)C(O)=C(C(=O)c2cccs2)C1c1cccs1 (centres undefined) | -1.86
94 | O=[N+]([O-])c1ccc(Nc2ccc3c(c2)OCCO3)nc1 | -1.85
95 | FC(c1nc2ccccc2[nH]1)C(F)(F)F (centres undefined) | 2.19
96 | O=C1NC(=S)S/C1=C\c1ccsc1 | -1
97 | O=C(ON1C(=O)CCC1=O)ON1C(=O)CCC1=O | -1.28
98 | N#Cc1sc2nc3c(cc2c1N)CCCC3 | 1.19
99 | O=C1Nc2ccccc2C1=Nc1cccc(Cl)c1 | inactive
100 | CCCCCC(=O)O[C@]1(C(C)=O)CC[C@H]2[C@@H]3CCC4=CC(=O)CC[C@]4(C)[C@H]3CC[C@@]21C | -1.16
101 | NNC(=O)Cn1c2ccccc2c(=O)c2ccccc21 | 1.47
102 | c1ccc2cc(NCSCc3nc4ccccc4c4ccccc34)ccc2c1 | -1.54
103 | CSc1nc2ccccc2n1Cc1ccccc1Cl | 1.29
104 | Fc1ccc(CSc2nnc(SCc3ccccc3F)s2)cc1 | -1.07
105 | O=S(=O)(c1ccccc1)N1CCc2ccccc21 | -1.19
106 | Cc1ccc(-c2nc(Cn3c(-c4cscn4)nc4ccccc43)cs2)cc1 | -1.62
107 | C=CCOC(=O)c1sc(NC(=O)c2cccs2)nc1C | -1.68
108 | C/C(=N/Nc1ccc([N+](=O)[O-])cc1)c1ccc(/C(CCl)=N/Nc2ccc([N+](=O)[O-])cc2)s1 | -1.04
109 | C(=N\c1nccs1)/c1ccco1 | -1.62
110 | O=C1NC(=S)N/C1=C/c1c(F)cccc1Cl | 1.33
111 | O=c1[nH]cnc2sc3c(c12)CCCC3 | 1.23
112 | O=[N+]([O-])c1ccc(NCCc2cccs2)nc1 | 2.58 (active)
113 | O=[N+]([O-])c1ccc(S(=O)(=O)Nc2nc3ccccc3s2)cc1 | 1.84
114 | O=C1CC(c2cc3c(cc2Br)OCO3)c2ccc3ccccc3c2N1 (centres undefined) | 1.01
